Results filed as inconclusive are left out. The source made the active and inactive calls. Unless noted, the call rests on the fitted dose curve; in most records, active means well fitted curve in the direction sought with a large enough effect; inconclusive means small, poorly fitted or top-dose-only effect, or another doubt; inactive means no such curve, though single readings can be large; an effect the other way counts as inactive or inconclusive.
Columns and labels:
[1] = AP1 Signaling Pathway (AID 357; active means well fitted curve in either direction with a large enough effect, not every such curve was filed as active; further: on the % scale 0 is the no-effect control and ±100 the full control effect); conditions: ME-180 AP-1-bla reporter, EGF-induced, beta-lactamase ratio, 5 h; at 38 µM (top of the series)
In short: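 ME-180 cells with beta-lactamase reporter under AP-1 response element, stimulated with EC50 EGF; compounds tested in titration series, 5 h at 37 °C. CCF4 substrate added 2.5 h at room temperature; 460/530 nm emission ratio gave %activity and AC50.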

[2] = target: Cytochrome P450 1A2 (Homo sapiens) (UniProt P05177); test: p450-cyp1a2 (AID 410; calls by dose curve;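 further: -100% = full effect of reference inhibitor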)
In short: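 20nM CYP1A2 with 100uM Luciferin-ME (at Km) in 100mM KPO4; compound preincubated 10 min, NADPH regeneration added, 60 min at room temperature. Luciferin quantified by luminescence after detection reagent; normalized to 57 uM furafylline.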

[3] = NFAT Signaling Pathway (AID 444; active means well fitted curve in either direction with a large enough effect, not every such curve was filed as active;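 further: carbachol stimulus at about its EC50 of 1 µM final; on the % scale 0 is the no-effect control and ±100 the full control effect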); conditions: Jurkat NFAT-bla M1, carbachol, beta-lactamase ratio, 5 h; at 38 µM (top of the series)
In short: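 Jurkat cells with NFAT-driven β-lactamase reporter and co-expressed M1 receptor, stimulated with carbachol (final 1 uM, ~EC50), compound titration, 5 h at 37 °C. CCF4 loaded 1 h at RT; 460/530 nm ratio gave %activity and AC50.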

[4] = Stat Signaling Pathway (AID 446; active means well fitted curve in either direction with a large enough effect, not every such curve was filed as active;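 further: ME-180 cervical cancer cells given 40 pM IL-6 alongside compound; SIE-controlled beta-lactamase reporter measured as 460/530 nm FRET emission ratio; on the % scale 0 is the no-effect control and ±100 the full control effect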); conditions: ME-180 SIE beta-lactamase reporter, IL-6 stimulated, 5 h; at 38 µM (top of the series)
In short: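 ME-180 SIE-bla cells; overnight plating; cpd + IL-6 40 pM, 5 h, 37 C; LiveBLAzer 2.5 h RT; 460/530 nm emission ratio. Normalized to 300 pM IL-6 and 125 nM JAK inhibitor controls.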

[5] = target: Glucocorticoid receptor (Homo sapiens) (UniProt P04150); test: GR-GFP Redistribution (AID 450;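 active means compounds whose dose series gives a full or clear partial fitted curve of increased nuclear translocation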; further: potency means the concentration at half of the fitted maximal effect); conditions: U2OS GR-GFP nuclear translocation, laser cytometry, 2 h
[6] = target: Glucocorticoid receptor (Homo sapiens) (UniProt P04150); test: GR-EFC Redistribution (AID 451; calls by dose curve; further: potency means the concentration at half of the fitted maximal effect); conditions: CHO-K1 GR-EFC translocation, beta-gal luminescence, 2 h
In short: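 CHO-K1 cells expressing nuclear EA and GR-ED fragments of b-gal; compounds titrated up to 46 uM final, 2 h at 37 C. GR nuclear translocation read as complemented b-gal luminescence after 1 h RT detection.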

[7] = target: Mitogen-activated protein kinase 10 (Mus musculus) (UniProt Q61831); test: JNK3 AlphaScreen Assay (AID 530; active means well fitted curve in either direction with a large enough effect, not every such curve was filed as active;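 further: kinase came from lysate of stimulated human HepG2 cells; signal reports phosphorylation of biotinylated GST-cJun 1-79 at Ser73 with 10 µM ATP; on the % scale 0 is the no-effect control and ±100 the full control effect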)
In short: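 Pre-activated (IL-1β/TNFα) JNK3 in HepG2 lysates phosphorylates biotin-GST-cJun(1-79), 10 uM ATP; anti-phospho-cJun(Ser73) AlphaScreen read at room temperature, pH 7.6 Tris buffer. Compounds pre-incubated 15 min as titrations.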

[8] = target: 3',5'-cyclic-AMP phosphodiesterase 4B (Homo sapiens) (UniProt Q07343); test: qHTS Assay for Inhibitors of PDE-IV (AID 607; active means well fitted activation curve with a large enough effect in the main read-out, with a control signal flat, not every such curve was filed as active; further: % of control where 0% means no effect)
In short: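 ACTOne HEK293 cells carry a modified cAMP-gated CNG channel and express endogenous PDE4; plated 1000 cells/well, compounds up to 22.9 uM final. Membrane-potential dye fluorescence (ex 535/em 590) was read; parental cells received 10 uM forskolin + 100 uM RO 20-1724.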

[9] = target: Guanine nucleotide-binding protein G(i) subunit alpha-1 (Homo sapiens) (UniProt P63096); test: qHTS Assay for Inhibitors of RGS12 GoLoco Motif Activity (Green Fluorophore) (AID 879);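 further: 0% = labeled peptide with Gαi1 and full inhibition = labeled peptide alone without protein; negative values mean loss of peptide binding seen as reduced polarization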
In short: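 Fluorescence polarization assay: 50 nM Gαi1 with 10 nM FITC-labeled RGS12 GoLoco peptide in 10 mM Tris pH 7.5, 150 mM NaCl, 0.1 mM GDP, 0.05% NP40, 10 min at room temperature with compound.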

[10] = target: Cytochrome P450 3A4 (Homo sapiens) (UniProt P08684); test: qHTS Assay for Activators of Cytochrome P450 3A4 (AID 885); further: nearly all actives have a fitted effect of over 65% in size
In short: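 20nM CYP3A4 + 25uM Luciferin-PPXE (=KM), 200mM KPO4; cpd 10 min RT; NADPH regen, 60 min RT; stop w/ detection buffer, 20 min; luminescence. Normalized to 57 uM ketoconazole.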

[11] = qHTS Assay for Identification of Small Molecule Agonists for Thrombopoietin (TPO) Signaling Pathway (AID 917); further: on the % scale 0 is the no-effect control and ±100 the full control effect
In short: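 Murine Ba/F3 cells expressing human TPO receptor and GPIIb-promoter luciferase, IL-3-starved overnight, given compound plus TPO at 26 pM (EC50). After 24 h at 37 C, 5% CO2, luminescence read.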

[12] = target: Muscarinic acetylcholine receptor M1 (Rattus norvegicus) (UniProt P08482); test: qHTS Assay for Antagonists of Acetylcholine Muscarinic M1 Receptor: Kinetic Measurement of Intracellular Calcium Response (AID 943); further: nearly all actives have a fitted effect of over 75% in size
In short: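 CHO cells expressing rat M1 receptor, Fluo-4 loaded, preincubated 10 min with compound, then stimulated with EC80 carbachol (100 nM final). Kinetic calcium fluorescence over 4 min; response taken as peak over basal signal.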

[13] = target: Pyruvate kinase (Leishmania mexicana) (UniProt Q27686); test: qHTS Validation Assay for Inhibitors of Leishmania Mexicana Pyruvate Kinase (AID 945);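 further: 0% = DMSO only neutral control wells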
In short: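 An endpoint luciferase assay: 0.2 nM LmPYK E451W turns over 0.5 mM PEP with 0.1 mM ADP for 1 h at room temperature, pH 7.2, before PKLight addition. Values are normalized to DMSO-only wells.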

[14] = target: Pyruvate kinase PKM (Homo sapiens) (UniProt P14618); test: qHTS Assay for Activators of Human Muscle Pyruvate Kinase (AID 954; active means well fitted curve in the direction sought with a large enough effect, not every such curve was filed as active;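 further: 0% = uninhibited enzyme and -100% = no enzyme or full thiadiazolimine inhibition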)
In short: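 Luminescence from a luciferase ATP-detection/stop reagent reported PKM2 activity. Reactions contained 0.1 nM purified human enzyme, 0.5 mM PEP, 0.1 mM ADP and 7 mM MgCl2 at pH 7.2, run 1 h at RT.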

[15] = target: Alpha-galactosidase A (Homo sapiens) (UniProt P06280); test: Counterscreen for Glucocerebrosidase Inhibitors: qHTS Assay for Human alpha-Galactosidase at pH 4.5 (AID 992); further: 0% is about no effect
In short: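 Enzyme at 2 nM final was combined with compound (0.7 nM to 77 uM) and 80 uM 4-methylumbelliferyl alpha-D-galactopyranoside in 50 mM citric acid, 0.005% Tween-20, pH 4.5. After 20 min at room temperature, fluorescence was read (Ex 365/Em 440 nm); AC50 came from Hill fits.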

[16] = target: alpha-glucosidase (Oryza sativa, rice) (UniProt Q653V4); test: Counterscreen for Glucocerebrosidase Inhibitors: qHTS Assay for Rice alpha-Glucosidase at pH 5.0 (AID 997);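 further: 0% = full activity with enzyme and -100% = basal without enzyme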
In short: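 Rice alpha-glucosidase (4 nM final) with 400 uM 4-methylumbelliferyl-alpha-D-glucopyranoside in citrate buffer pH 5.0, 20 min at room temperature, stopped at pH 10; fluorescence 365/440 nm, compounds 0.7 nM–77 uM, AC50 from Hill fits.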

[17] = Validation of Assay for Modulators of Lamin A Splicing (AID 1459; active means well fitted curve in the direction sought with a large enough effect in the signal ratio; the % refers to the signal ratio;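 further: cells exposed to compound for two days before reading; 0% is about no effect; ratio rise marks activators and ratio drop marks inhibitors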)
In short: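 S3 HeLa stably expressing lamin A-EGFP splicing minigene and DsRed2, 600 cells/well in Opti-MEM with 2% FBS, treated 48 h at 37C; laser-scanning cytometry gives GFP/RFP total intensity ratio; ancitabine positive control, 0.5% DMSO vehicle.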

[18] = target: DNA repair nuclease/redox regulator APEX1 (Homo sapiens) (UniProt P27695); test: qHTS Validation Assay for Inhibitors of the Human Apurinic/apyrimidinic Endonuclease 1 (APE1) (AID 1705)
In short: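 Fluorogenic double-stranded THF abasic-site substrate (5'-TAMRA/3'-BHQ-2), 50 nM final. Enzyme preincubated with compound 15 min at room temperature, then substrate added. Kinetic fluorescence (ex 525/em 598 nm) read three times at 60 s intervals; activity taken as third-minus-first read difference.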

[19] = Counterscreen for APE1 Inhibitors: Fluorescent Dye Displacement Validation Assay (AID 1707);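 further: plate controls were ThO with dsDNA and no compound for no effect and ThO without dsDNA for full effect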
In short: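 Thiazole Orange displacement from dsDNA: 250 nM ThO with 50 nM TAMRA-labelled abasic-site (tetrahydrofuran) duplex in 50 mM Tris-HCl pH7.5, 50mM NaCl, 2 mM MgCl2, 0.01% Tween-20. Loss of endpoint fluorescence (ex 480 nm, em 540 nm) flags DNA binders.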

Chain of Glucocorticoid receptor (Homo sapiens) (P04150 whole entry, looked up, the tested form may be a part): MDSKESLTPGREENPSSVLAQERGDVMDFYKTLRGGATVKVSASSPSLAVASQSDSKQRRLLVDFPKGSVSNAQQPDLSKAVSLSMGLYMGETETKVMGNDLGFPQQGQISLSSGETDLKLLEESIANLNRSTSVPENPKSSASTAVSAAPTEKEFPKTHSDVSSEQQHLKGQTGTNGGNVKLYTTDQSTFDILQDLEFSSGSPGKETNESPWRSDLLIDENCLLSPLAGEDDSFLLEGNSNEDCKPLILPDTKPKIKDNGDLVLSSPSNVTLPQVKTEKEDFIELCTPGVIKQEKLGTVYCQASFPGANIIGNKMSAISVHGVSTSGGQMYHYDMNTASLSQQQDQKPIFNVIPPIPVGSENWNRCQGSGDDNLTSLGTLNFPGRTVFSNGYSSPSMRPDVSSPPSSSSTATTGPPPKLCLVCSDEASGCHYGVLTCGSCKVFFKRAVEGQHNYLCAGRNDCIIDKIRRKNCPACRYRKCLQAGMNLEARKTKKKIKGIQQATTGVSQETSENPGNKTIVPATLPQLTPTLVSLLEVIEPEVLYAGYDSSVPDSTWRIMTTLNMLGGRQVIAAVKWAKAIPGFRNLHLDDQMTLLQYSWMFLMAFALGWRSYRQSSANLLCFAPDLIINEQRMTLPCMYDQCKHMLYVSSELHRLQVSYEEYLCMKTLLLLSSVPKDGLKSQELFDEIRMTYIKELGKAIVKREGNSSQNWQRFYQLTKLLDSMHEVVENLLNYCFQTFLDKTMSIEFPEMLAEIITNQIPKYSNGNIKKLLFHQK
Chain of Cytochrome P450 1A2 (Homo sapiens) (P05177 whole entry, looked up): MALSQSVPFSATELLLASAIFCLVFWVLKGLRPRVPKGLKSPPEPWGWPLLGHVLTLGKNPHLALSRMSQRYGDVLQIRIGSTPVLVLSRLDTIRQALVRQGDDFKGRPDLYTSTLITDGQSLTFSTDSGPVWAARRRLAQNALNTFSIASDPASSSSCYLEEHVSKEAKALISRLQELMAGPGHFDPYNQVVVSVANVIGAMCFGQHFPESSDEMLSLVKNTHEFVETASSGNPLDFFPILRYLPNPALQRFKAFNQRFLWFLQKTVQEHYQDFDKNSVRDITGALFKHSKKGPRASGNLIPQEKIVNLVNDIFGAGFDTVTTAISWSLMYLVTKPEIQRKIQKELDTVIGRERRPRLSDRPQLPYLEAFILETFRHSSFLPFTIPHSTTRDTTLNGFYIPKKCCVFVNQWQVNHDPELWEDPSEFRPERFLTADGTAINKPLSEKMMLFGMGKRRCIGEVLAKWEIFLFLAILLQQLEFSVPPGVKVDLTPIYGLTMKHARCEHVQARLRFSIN
Chain of 3',5'-cyclic-AMP phosphodiesterase 4B (Homo sapiens) (Q07343 whole entry, looked up): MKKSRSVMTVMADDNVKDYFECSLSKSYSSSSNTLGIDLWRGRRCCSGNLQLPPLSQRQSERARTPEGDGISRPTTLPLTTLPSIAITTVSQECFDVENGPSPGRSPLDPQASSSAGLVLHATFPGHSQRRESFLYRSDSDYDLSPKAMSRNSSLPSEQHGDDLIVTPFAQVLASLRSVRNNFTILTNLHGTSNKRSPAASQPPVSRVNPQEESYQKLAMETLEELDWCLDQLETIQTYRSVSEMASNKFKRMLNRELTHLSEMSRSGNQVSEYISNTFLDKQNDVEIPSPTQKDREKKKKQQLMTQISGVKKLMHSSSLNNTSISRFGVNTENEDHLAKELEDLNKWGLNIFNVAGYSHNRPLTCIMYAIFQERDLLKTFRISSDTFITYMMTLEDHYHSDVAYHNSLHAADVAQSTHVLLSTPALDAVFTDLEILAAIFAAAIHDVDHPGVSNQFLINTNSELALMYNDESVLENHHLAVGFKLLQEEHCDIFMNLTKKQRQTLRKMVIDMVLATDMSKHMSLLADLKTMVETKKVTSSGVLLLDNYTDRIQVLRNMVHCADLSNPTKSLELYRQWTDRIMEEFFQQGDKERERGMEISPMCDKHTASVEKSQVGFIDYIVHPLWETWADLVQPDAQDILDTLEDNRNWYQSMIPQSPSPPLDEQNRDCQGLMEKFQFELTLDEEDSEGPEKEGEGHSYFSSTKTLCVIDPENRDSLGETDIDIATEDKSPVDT
Chain of Cytochrome P450 3A4 (Homo sapiens) (P08684 whole entry, looked up): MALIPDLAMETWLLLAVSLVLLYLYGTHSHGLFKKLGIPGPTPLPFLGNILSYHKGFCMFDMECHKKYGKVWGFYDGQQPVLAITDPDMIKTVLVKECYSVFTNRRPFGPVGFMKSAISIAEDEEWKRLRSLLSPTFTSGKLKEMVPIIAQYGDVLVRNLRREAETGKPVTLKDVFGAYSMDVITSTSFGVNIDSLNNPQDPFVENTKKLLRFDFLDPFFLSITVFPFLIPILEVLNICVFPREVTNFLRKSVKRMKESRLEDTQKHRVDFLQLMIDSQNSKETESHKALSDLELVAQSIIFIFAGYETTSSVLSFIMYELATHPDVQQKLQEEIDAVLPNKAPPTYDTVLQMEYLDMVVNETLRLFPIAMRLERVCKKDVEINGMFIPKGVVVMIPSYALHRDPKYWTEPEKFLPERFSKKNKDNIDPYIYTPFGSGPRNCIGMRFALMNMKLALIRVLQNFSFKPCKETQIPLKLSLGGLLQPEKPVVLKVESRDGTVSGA
Chain of Alpha-galactosidase A (Homo sapiens) (P06280 whole entry, looked up): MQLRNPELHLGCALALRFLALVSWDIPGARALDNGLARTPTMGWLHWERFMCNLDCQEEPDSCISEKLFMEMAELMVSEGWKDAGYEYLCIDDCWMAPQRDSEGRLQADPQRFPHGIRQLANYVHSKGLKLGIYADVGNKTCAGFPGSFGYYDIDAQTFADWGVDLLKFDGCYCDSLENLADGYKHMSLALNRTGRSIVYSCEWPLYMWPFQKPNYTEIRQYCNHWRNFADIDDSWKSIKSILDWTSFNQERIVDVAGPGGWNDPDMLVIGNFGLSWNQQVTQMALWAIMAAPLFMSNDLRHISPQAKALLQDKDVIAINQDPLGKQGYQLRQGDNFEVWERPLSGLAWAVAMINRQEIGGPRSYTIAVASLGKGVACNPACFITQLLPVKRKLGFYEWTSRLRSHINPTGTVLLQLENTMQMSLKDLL
Chain of Pyruvate kinase PKM (Homo sapiens) (P14618 whole entry, looked up): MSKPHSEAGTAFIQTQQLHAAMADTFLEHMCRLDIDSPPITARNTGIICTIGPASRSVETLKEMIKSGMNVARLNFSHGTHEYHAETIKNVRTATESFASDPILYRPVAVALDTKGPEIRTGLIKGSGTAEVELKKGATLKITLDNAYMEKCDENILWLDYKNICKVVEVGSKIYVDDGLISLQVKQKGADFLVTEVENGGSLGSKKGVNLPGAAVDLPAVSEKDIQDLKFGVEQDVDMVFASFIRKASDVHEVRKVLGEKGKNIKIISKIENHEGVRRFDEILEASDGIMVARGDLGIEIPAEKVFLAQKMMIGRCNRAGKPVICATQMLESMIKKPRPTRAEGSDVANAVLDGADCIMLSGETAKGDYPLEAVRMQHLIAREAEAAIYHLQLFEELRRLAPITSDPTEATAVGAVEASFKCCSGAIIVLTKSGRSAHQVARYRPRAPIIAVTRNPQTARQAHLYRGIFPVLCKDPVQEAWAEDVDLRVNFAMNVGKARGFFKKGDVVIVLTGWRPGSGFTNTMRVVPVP
Chain of Pyruvate kinase (Leishmania mexicana) (Q27686 2-499 E452W): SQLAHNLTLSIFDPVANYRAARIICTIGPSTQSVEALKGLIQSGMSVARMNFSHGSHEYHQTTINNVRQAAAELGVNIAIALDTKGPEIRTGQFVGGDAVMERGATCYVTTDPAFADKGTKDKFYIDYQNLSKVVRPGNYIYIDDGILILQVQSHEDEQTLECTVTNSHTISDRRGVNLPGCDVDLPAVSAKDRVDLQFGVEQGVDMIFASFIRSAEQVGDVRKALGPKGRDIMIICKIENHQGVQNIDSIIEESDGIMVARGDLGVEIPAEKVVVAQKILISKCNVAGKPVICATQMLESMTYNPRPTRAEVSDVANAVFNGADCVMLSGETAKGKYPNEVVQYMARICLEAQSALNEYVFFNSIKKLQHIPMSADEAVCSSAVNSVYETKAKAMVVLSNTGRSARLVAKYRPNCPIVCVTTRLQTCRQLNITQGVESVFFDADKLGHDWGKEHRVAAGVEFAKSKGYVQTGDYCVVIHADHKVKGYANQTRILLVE
Chain of DNA repair nuclease/redox regulator APEX1 (Homo sapiens) (P27695 whole entry, looked up): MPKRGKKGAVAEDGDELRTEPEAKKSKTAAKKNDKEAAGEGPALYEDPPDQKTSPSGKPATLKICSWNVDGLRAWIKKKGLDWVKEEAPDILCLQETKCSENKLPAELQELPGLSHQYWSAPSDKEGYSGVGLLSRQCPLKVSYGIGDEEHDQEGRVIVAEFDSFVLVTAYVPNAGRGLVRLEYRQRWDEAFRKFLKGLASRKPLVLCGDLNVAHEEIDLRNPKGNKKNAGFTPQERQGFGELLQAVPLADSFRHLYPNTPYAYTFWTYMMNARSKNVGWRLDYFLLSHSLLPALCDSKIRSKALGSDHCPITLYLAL
Chain of Muscarinic acetylcholine receptor M1 (Rattus norvegicus) (P08482 whole entry, looked up): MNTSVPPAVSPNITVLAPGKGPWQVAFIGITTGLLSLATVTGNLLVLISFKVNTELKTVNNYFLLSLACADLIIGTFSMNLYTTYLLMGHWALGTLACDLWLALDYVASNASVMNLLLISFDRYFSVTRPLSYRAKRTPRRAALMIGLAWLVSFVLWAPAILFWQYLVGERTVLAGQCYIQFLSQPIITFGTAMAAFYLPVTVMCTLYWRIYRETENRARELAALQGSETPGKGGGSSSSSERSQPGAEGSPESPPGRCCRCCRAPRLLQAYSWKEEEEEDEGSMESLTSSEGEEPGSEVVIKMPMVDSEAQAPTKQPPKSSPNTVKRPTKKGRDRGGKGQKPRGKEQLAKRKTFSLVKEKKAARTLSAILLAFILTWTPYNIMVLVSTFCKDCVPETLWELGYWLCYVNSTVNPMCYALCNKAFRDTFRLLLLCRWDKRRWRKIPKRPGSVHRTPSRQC

COC(=O)c1c(-c2cc(OC)c(OC)c(OC)c2)c2ccnc(OCc3ncccn3)c2c(=O)n1Cc1ccnc(C)c1
inactive: activity change, negative = inhibition [1] -4.4% | Potency [2] | activity change, negative = inhibition [3] 4.39% | activity, negative = inhibition [4] -8.52% | Potency [5] > 46 µM | Potency [6] > 46 µM | Potency [7] | Potency [8] | outcome [9] | Potency [10] | Potency [11] | Potency [12] | Potency [13] | outcome [14] | outcome [15] | outcome [16] | outcome [17] | Potency [18] | Potency [19]

From PubChem BioAssay (NCATS)
